Measured values taken from PubChem BioAssay AID1662 (Broad Institute, 2009).
About 4,000 (1.3%) of roughly 300,000 compounds were called active. Shown is part of a subset that was picked to be rich in actives. Unmarked numbers belong to inactive results.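 How the source made its calls: active means mean replicate score, as percent of positive control median, at least 50; inconclusive means mean below 50 but one replicate at or above 50; inactive means mean and every replicate below 50.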

assay: S. pyogenes SKKanGAS growth inhibitors in kanamycin, primary screen, streptokinase expression inhibitor project, SKKanGAS strain, BacTiter-Glo luminescence (AID 1662); settings: 6 h, at 7.5 µM, hits give high values;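 further: strain carries kanamycin resistance gene driven by streptokinase promoter and grows in 40 µg/ml kanamycin; loss of luminescence reflects streptokinase promoter inhibition or plain growth inhibition; 0% = median of DMSO wells and 100% = positive control at its reference dose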

Structure (SMILES)	inhibition
O=C(N/N=C/c1ccc([N+](=O)[O-])o1)c1cn(-c2ccccc2)nc1-c1ccc(F)cc1	85.5% (active)
O=C1NN(c2ccccc2)C(=O)/C1=C/c1ccc(-c2cccc(C(=O)O)c2)o1	-2.46%
O=C1OC(OC(=O)c2ccccc2Br)C(N2CCOCC2)=C1Cl (stereo not drawn)	35.8%
O=C(Nc1nnc(C2COc3ccccc3O2)o1)c1ccc(F)cc1 (stereo not drawn)	103% (active)
Cc1cccc(CSc2nnc(NC(=O)CSc3nnc(C)s3)s2)c1	7.83%
O=C(NCC(c1cccs1)N1CCOCC1)c1cc(-c2ccccn2)nc2ccccc12 (stereo not drawn)	-7.21%
C/C(=N\NC(=O)c1ccc(C)cc1)C1C(=O)c2ccccc2C1=O	52.3% (active)
O=C(Nc1c2c(nn1-c1ccccc1)CS(=O)(=O)C2)C1CCCC1	-3.29%
CC(C)c1ccc(NC(=S)NNc2ccc(Cl)c(C(=O)O)c2)cc1	5.7%
COc1ccc2[nH]c(=O)c(CNc3ccc(C)c(C)c3)cc2c1	26.7%
Cc1nc(NC(=O)c2ccc3c(c2)OCCO3)ccc1Br	-9.44%
COc1ccc(C2/C(=C(/O)c3ccc4c(c3)CC(C)O4)C(=O)C(=O)N2Cc2ccncc2)cc1 (stereo not drawn)	1.18%
COc1ccc(C2CC(c3cccs3)=NN2c2ccccc2)cc1 (stereo not drawn)	11.6%
COc1cc(/C=N/Nc2nn3cnnc3c3ccccc23)cc(OC)c1OC	-2.2%
CC(C)CC1(C(=O)NCc2ccccn2)C=CCN1C(=O)c1ccccc1 (stereo not drawn)	-5.95%
Clc1ccc(C2CC(c3cccs3)n3ncnc3N2)cc1Cl (stereo not drawn)	-0.937%
CCc1ccc(N(CC(=O)NCc2cccnc2)S(=O)(=O)c2ccccc2)cc1	-18.2%
N#C/C(=C(/O)Cc1cccc2ccccc12)c1nc2ccccc2s1	79.1% (active)
CS(=O)(=O)N(Cc1ccccc1Cl)c1ccc(C(=O)NCc2cccnc2)cc1	-5.28%
CCOc1cc(N2CCOCC2)c(OCC)cc1NC(=O)c1ccc(C)s1	-3.59%
CCn1c(N)c(Br)c(=O)[nH]c1=O	0.526%
CC(C)CCC(C)NC(=O)c1ccc2nccnc2c1 (stereo not drawn)	-6.24%
CC(=O)Nc1ccc(Nc2ncnc3c2nnn3Cc2ccccc2Cl)cc1	1.15%
CCCCCCCCCCCCN1C(=O)CSC1c1cccnc1 (stereo not drawn)	49.9% (active)

Structure (SMILES)	inhibition
O=C(NCc1nnc(SCC(=O)N2CCCc3ccccc32)o1)c1ccccc1F	3.7%
Cc1ccc(C2CCN(C(=S)Nc3cccc(Cl)c3)C2)cc1 (stereo not drawn)	14.8%
Cc1cccc(-c2nc3ccccc3c(=O)n2NC(=O)Cc2ccc(Cl)cc2)c1	-2.71%
O=c1[nH]cnc2c1c(-c1ccccc1)cn2-c1ccc(F)cc1	-1.74%
O=C(OCc1ccc(-c2ccccc2)cc1)c1cccc(O)c1	54.9% (active)
COc1cc(/C=C2\CCCc3c2nc2ccccc2c3C(=O)O)cc(Cl)c1O	15.8%
Oc1ccc(CN2CCN(c3ncccn3)CC2)cc1	-0.583%
O=C(Nc1ccccc1-c1nnn(CC(=O)N2CCCc3ccccc32)n1)c1cccc(Cl)c1	-0.017%
O=C(NC1CC1)c1ccc(-c2ccccc2)cc1	1.81%
Oc1ccc(/C=N/Nc2ccc(C(F)(F)F)cn2)cc1O	-9.78%
Cc1cccc(NC(=S)Nc2ccc(Cl)c(Cl)c2)c1	82% (active)
Cc1ccc(-c2noc(CNC(=O)c3ccoc3C)n2)cc1	0.278%
COc1ccc(C(=O)Nc2ccc(C3(C#N)CCCC3)cc2)cc1OC	0.181%
COc1cc(NS(=O)(=O)c2ccc(N/C=C(\C=O)c3nc4cc(Cl)ccc4o3)cc2)nc(OC)n1	22%
C=CCNC(=O)c1ccc2c3n(nc2c1)-c1ccc(C)cc1CO3	-8.54%
CC1CCCCN1S(=O)(=O)CCNC(=O)c1ccccc1 (stereo not drawn)	-1.35%
CN(C)c1nc(=Nc2cccc(Cl)c2)ss1	53.2% (active)
O=C(/C=C/c1ccc(Cl)cc1)NCCCn1ccnc1	-2.11%
CC(C)CC[n+]1ccn(C2=C([O-])c3ccccc3C(=O)/C2=N\S(=O)(=O)c2ccccc2)c1	62.6% (active)
COCCN(C(=O)COC(=O)Cc1cccc(OC)c1)c1c(N)n(Cc2ccccc2)c(=O)[nH]c1=O	-1.12%
Cc1nc(Cl)cc(N/N=C/c2ccccc2)n1	-4.1%
CCn1ccnc1CNC(=O)CC1C(=O)NCCN1CCCc1ccccc1 (stereo not drawn)	-0.266%
Cc1ccccc1N1CCN(C2CCCN(C(=O)c3ocnc3C)C2)CC1 (stereo not drawn)	-0.706%
COc1ccccc1NC(=S)N1CCN(c2ccc(F)cc2)CC1	-4.99%

Structure (SMILES)	inhibition
Cc1nnc(SCC(=O)Nc2cccc(N)c2)n1-c1ccccc1	8.19%
COc1cccc(NC(=O)CSc2nnc(Cc3ccc(OC)c(OC)c3)o2)c1	-5.07%
CCCOc1ccc(C2NC(=O)NC(c3ccccc3)=C2C(C)=O)cc1OCC (stereo not drawn)	-8.73%
S=C1Nc2cc(Cl)ccc2Sc2ccccc21	3.58%
CC1(c2ccccc2)NC(=O)N(CC(=O)Nc2cc(Cl)ccc2N2CCOCC2)C1=O (stereo not drawn)	-3.7%
Cc1ccc(CSc2nc(-c3ccccc3)c(C#N)c(=O)[nH]2)cc1	43.6%
CCOc1ccc2nc(NC(=O)c3cc([N+](=O)[O-])ccc3N3CCOCC3)sc2c1	50.1% (active)
O=C(c1cc2c(s1)CCC2)N1CCN(c2ccccc2)CC1	3.4%
CCS(=O)(=O)Nc1cccc(-c2cc(-c3ccccc3)c3cc(C)ccc3n2)c1	97.3% (active)
CCCCCCn1c(SCC(=O)c2ccccc2)nc2c1c(=O)[nH]c(=O)n2C	73.3% (active)
O=C(Nc1ccccc1Cl)Nc1cccc2cccnc12	-4.43%
Cc1ccc(S(=O)(=O)N2CC(C)N(S(C)(=O)=O)C2)cc1 (stereo not drawn)	-4.98%
Cc1cc(N/N=C\c2ccc(Br)cc2)nc(-n2nc(C)cc2C)n1	102% (active)
CNC(=O)c1[nH]cnc1C(=O)N[C@@H](CC(C)C)C(=O)OC(C)(C)C	-5.44%
CC1Cc2ccccc2N1S(=O)(=O)c1ccc(Cl)nc1 (stereo not drawn)	-1.93%
Cc1nc(COc2cc3oc(=O)cc(C)c3cc2Cl)cs1	-7.93%
CCOC(=O)c1[nH]cnc1C(=O)Nc1ccccc1C	10.7%
CC(C)(C)C(=O)NNC(=O)c1ccc(Oc2cc(Cl)cc(Cl)c2)o1	0.127%
CCn1c(SCC(=O)Nc2ccc(S(=O)(=O)Nc3onc(C)c3C)cc2)nnc1-c1ccccc1	-0.983%
CC(C)(C)NC(=O)c1cccc(NC(=O)Cc2ccc(Br)cc2)c1	0.415%
COc1ccc(-c2cn[nH]c2-c2ccc(OC)cc2)cc1	75.3% (active)
CC(=O)N1CCOc2ccc(S(=O)(=O)N3CCN(c4cccc(C(F)(F)F)c4)CC3)cc21	2.46%
Cc1cc(N)n2nc(-c3ccc(C(C)(C)C)cc3)cc2n1	38.2%
O=C(COC(=O)c1ccccc1Br)Nc1nnc(-c2ccccc2)o1	72.3% (active)

Structure (SMILES)	inhibition
COc1ccc(C(=NN)c2ccc(OC)cc2)cc1	-9.25%
c1ccc(-c2cc(N3CCCCC3)c3ccccc3n2)cc1	13.6%
COc1ccccc1CCC(=O)NNC(=O)c1ccncc1	-5.32%
O=C(Nc1ccc(F)cc1)c1ccc(S(=O)(=O)NCc2cccnc2)cc1	-0.655%
COc1cccc(CNC(=O)c2nnn(CC(=O)Nc3cc(C)ccc3C)c2N)c1	11%
Cc1cccc([C@@H]2[C@@H]3C(=O)N(Cc4ccccc4)C(=O)[C@@H]3[C@]3(Cc4ccc(Cl)cc4)C(=O)N(c4cccc(Cl)c4)C(=O)N23)c1	-2.38%
O=C(Cn1cnc2ccccc21)Nc1ccccc1-c1ccccc1	0.579%
Cc1ccc(OCC(=O)NCCCNC(=O)c2ccco2)cc1C	2.37%
COC(CNC(=O)c1ccc2c(c1)ncn2-c1cc(C)cc(C)c1)OC	0.722%
COc1ccc(C(=O)NNC(=S)NC(=O)c2ccccc2)cc1	91.7% (active)
Cc1ccc(Oc2nc(-c3ccccn3)nc3ccccc23)cc1	76.2% (active)
O=C(CN(c1cccc(Cl)c1)S(=O)(=O)c1ccccc1)NN=C1CCCC1	6.57%
O=C1c2ccccc2C(=O)C1c1ccccc1F	0.629%
O=C(/C=C/c1ccc([N+](=O)[O-])o1)NNC(=O)c1ccc(F)cc1	52.7% (active)
Cc1cccc(C(=O)NCCCN(C)CCCNC(=O)c2cccc(C)c2)c1	-2.44%
COC(=O)CNC(c1ccccc1Cl)c1cc(Br)ccc1NC(=O)CCN1CCOCC1 (stereo not drawn)	-3.8%
Cc1ccc(NC(=O)C2CC(=O)N(c3ccc4c(c3)OCCO4)C2)cc1S(=O)(=O)N1CCCCCC1 (stereo not drawn)	-2.91%
CCCOc1ccc(-c2nc(N)n[nH]2)cc1	-0.246%
CCCCCCCCCCCCN1[C@@H](CC(C)=O)c2cc(F)cc(F)c2S1(=O)=O	18.6%
Oc1ccccc1C1=NN(c2ccccc2)C(c2ccccc2)C1 (stereo not drawn)	93.5% (active)
COc1ccc(CC(=O)NCC(=O)N/N=C/c2cc(Br)ccc2OC)cc1	4.99%
